The panel holds about 83,000 compounds, 20% with a hit somewhere; the sample as a whole holds those more often.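 Growth was measured after 48 h exposure to one concentration of compound in 96-well plates. Values under 10 count as active.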 A number with no mark means an inactive call. The source made the active and inactive calls.
Tested on: HL-60(TB) leukemia
Assay: NCI-60 one-dose screen, 48 h (100 = growth as untreated, 0 = no growth, -100 = all killed)
Conditions: 10 µM unless noted
Procedure: Growth inhibition of the HL-60(TB) human tumor cell line is measured as a screen for anti-cancer activity. Cells are grown in 96 well plates and exposed to the test compound for 48 hours. Compounds are tested at a single concentration, which is 10^-5 M for most compounds. The reported endpoint is percent growth (GI% or GIPRCNT), where numbers from 0 - 100% represent growth inhibition, and numbers from -100% - 0 represent cell death. For example, a value of 40 represents 60% growth inhibition. A value of 0 means no net growth occurred over the course of the experiment. A value of -40 indicates 40% of cells at the beginning of the experiment died by the end of the experiment. A value of -100 means all cells are dead at the end of the experiment.
NCI-60 Human Tumor Cell Lines Screen was performed using the standard one-dose NCI protocol, which is described in more detail at https://dtp.cancer.gov/discovery_development/nci-60/default.htm.
Compounds with GIPRCNT values below 10 were considered active. Activity score was based on GIPRCNT using the following formula: […]
Score is 0 for GIPRCNT values of 100 or above, 50 for GIPRCNT values of 0, and 100 for GIPRCNT values of -100.

| SMILES | growth |
| --- | --- |
| O=C(NO)c1ccc(CN2CCN(c3nc(-c4ccccc4)c4ccccc4n3)CC2)cc1 | 7.7% (active) |
| COc1ccc(CCC2c3c(cc4c(c3OC)OCO4)CCN2C)cc1 (stereo not given) | -37.5% (active) |
| COc1ccc(NC(=O)CSc2nnc(-c3ccc4nc(-c5ccc(Cl)cc5)[nH]c4c3)o2)cc1 | 63% |
| O=C(/C=C/c1ccc(Cl)cc1)c1nc2ccccc2n1Cc1ccc(Br)cc1 | 35.8% |
| ClC(Cn1ncc2c(Nc3cccc(Br)c3)nc(SCCN3CCOCC3)nc21)c1ccc(Br)cc1 (stereo not given) | -31.9% (active) |
| CNS(=O)(=O)N1CCc2c(Br)c3c(c(OC)c2C1CCc1ccccc1)OCO3 (stereo not given) | -36.1% (active) |
| COc1ccc([C@H]2C(C(=O)c3ccc(Cl)cc3)C3(N[C@@H]2c2ccccc2)C(=O)Nc2ccccc23)cc1 (stereo not given in full) | 29.2% |
| OCCCNc1oc(-c2ccccc2)nc1[P+](c1ccccc1)(c1ccccc1)c1ccccc1 | -35.8% (active) |
| Cc1ccc(NC(=O)CN2CCN(c3ncnc4c3cnn4-c3ccccc3)CC2)cc1 | 95.4% |
| Cn1cc(-c2cc(N)n3nc(-c4c[nH]c5ccc(Br)cc45)cc3n2)c2cc(Br)cnc21 | -44.2% (active) |
| CCOC(=O)c1sc(N/N=C(\C)c2ccc3c(c2)Nc2ccccc2S3)nc1C | 22.1% |
| CN(C)CCn1c2ccccc2c2nc3cc(C(F)(F)F)ccc3nc21 | 24.7% |
| CCNCCCn1c2c(c3cc(OC)c(OC)cc3c1=O)C(=O)c1cc3c(nc1-2)OCO3 | 55.1% |
| COc1ccc(NC(=O)Cn2c3c(sc2=O)[C@H]2[C@@H](O)[C@@H](O)[C@H](O)[C@@H]2CS3)cc1 | 98.1% |
| Cc1ccc(C(=O)CSc2nnc(-c3c[nH]c4ccccc34)n2-c2ccccc2)cc1 | 43.3% |
| O=C(Nc1ccc(F)c(Cl)c1)c1cc(-c2ccc(F)cc2F)ccc1O | -41.3% (active) |
| C=C1CC[C@@H]2[C@]3(C)COC(c4ccccc4)O[C@@H]3CC[C@@]2(C)[C@@H]1C/C=C1/C(=O)OCC1OC(C)=O (stereo not given in full) | -52.4% (active) |
| C[C@H](NC(=O)c1ccc2c(-c3ccc(C(F)(F)F)cc3)cccc2c1)c1ccccn1 | 23% |
| Cc1nc2c(cnn2-c2ccccc2)c(=O)n1-c1ccc(NC(=O)c2ccc(F)cc2)cc1 | 42.5% |
| Cn1cc(-c2nnc(N)nc2-c2c[nH]c3ccccc23)c2cc(Br)cnc21 | 13.6% |

| SMILES | growth |
| --- | --- |
| CCOC(=O)N/C(=C1/OCCN1C)[P+](c1ccccc1)(c1ccccc1)c1ccccc1 | 29.9% |
| O=C(CSc1nnc(-c2ccc(-c3nc4ccc(Cl)cc4[nH]3)cc2)o1)Nc1ccccc1 | 42.1% |
| C=C1CC[C@@H]2[C@]3(C)COC(c4cn(-c5ccccc5)nc4-c4ccccc4)O[C@@H]3CC[C@@]2(C)[C@@H]1C/C=C1/C(=O)OC[C@H]1O (stereo not given in full) | -33.7% (active) |
| CCN(CC)c1ccc(/C=N/Nc2nc(-c3ccc(Br)cc3)cs2)c(O)c1 | 35.6% |
| COc1cccc(-c2ccnc(/N=C(\N)Nc3ccc(S(=O)(=O)Nc4nc(C)cc(C)n4)cc3)n2)c1 | 91.9% |
| Cc1noc2c(Cc3ccc([N+](=O)[O-])cc3)nn(CC(=O)N/N=C/c3ccc(Br)cc3)c(=O)c12 | 95.4% |
| COc1ccc2[nH]c(O)c(N=NC(=O)c3ccc4nc(-c5ccc(Cl)cc5)[nH]c4c3)c2c1 | 88.5% |
| N#Cc1c(-c2ccc(F)cc2)nc(SCc2ccccc2)nc1N1CCNCC1 | -14.7% (active) |
| COC(=O)c1cc(C(=O)C(F)(F)F)n2c3ccccc3c3ccccc3c12 | 99.5% |
| O=C(/C=C/c1ccccc1)c1nc2ccccc2n1Cc1ccc(F)cc1 | -25.3% (active) |
| O=C1Nc2cc(-c3ccc(NS(=O)(=O)c4ccc(F)c(Cl)c4)cc3)ccc2/C1=C/c1ccc[nH]1 | 46.9% |
| Cc1cc(=O)oc2cc(OCCCCOc3ccc(/C=C/C(=O)Nc4cccc(Cl)c4)cc3)ccc12 | 97.3% |
| CC1=C(C(=O)c2ccccc2)C(c2cccc3ccccc23)n2c(nc3ccccc32)N1 (stereo not given) | 58.6% |
| Cc1ccc(C(=O)Nc2cc(-c3ccncc3)cc(C(F)(F)F)c2)cc1C#Cc1cnc2cccnn12 | 16.8% |
| O=C(N/N=C/c1ccc(B(O)O)s1)c1[nH]c2ccc(Br)cc2c1-c1ccccc1 | -18.2% (active) |
| CN1CCc2c(sc3ncnc(N/N=C/c4ccc5ccccc5c4)c23)C1 | -14.6% (active) |
| Clc1ccc(/C=N/Nc2ncnc3sc4c(c23)CCN(Cc2ccccc2)C4)cc1 | -8.28% (active) |
| C[C@@H]1[C@H]2C[C@@H](C[C@H]1NCc1nc3ccccc3n1C1CCCCCC1)C2(C)C | 15% |
| O=c1[nH]c2ccc(Cl)cc2cc1CSc1nccc(-c2ccc(Cl)cc2)n1 | 102% |
| CC1=C(C(=O)Nc2ccccc2)C(c2ccc3ccccc3c2)n2c(nc3ccccc32)N1 (stereo not given) | 57.4% |

From PubChem BioAssay (NCI)
